TSHR agonist = agonists of human thyroid stimulating hormone receptor | Potency, µM (highest dose often 57.1 µM), for inactives: at the highest dose activation, actives largely listed as activators | 0.48% of 73,000 active | P16473 | HEK293-CNG-TSHR cells (CNG channel as cAMP sensor), membrane potential dye, cAMP; active = well fitted activation curve with a large enough effect in the main read-out, with a control signal flat, not every such curve was filed as active; inconclusive = small, poorly fitted or top-dose-only effect, or a change in a side signal; inactive = no such curve, though single readings can be large or run the other way; % of control where 0% means no effect;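 also: the control signal comes from parental cells without the receptor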
Target sequence (P16473 whole entry, looked up): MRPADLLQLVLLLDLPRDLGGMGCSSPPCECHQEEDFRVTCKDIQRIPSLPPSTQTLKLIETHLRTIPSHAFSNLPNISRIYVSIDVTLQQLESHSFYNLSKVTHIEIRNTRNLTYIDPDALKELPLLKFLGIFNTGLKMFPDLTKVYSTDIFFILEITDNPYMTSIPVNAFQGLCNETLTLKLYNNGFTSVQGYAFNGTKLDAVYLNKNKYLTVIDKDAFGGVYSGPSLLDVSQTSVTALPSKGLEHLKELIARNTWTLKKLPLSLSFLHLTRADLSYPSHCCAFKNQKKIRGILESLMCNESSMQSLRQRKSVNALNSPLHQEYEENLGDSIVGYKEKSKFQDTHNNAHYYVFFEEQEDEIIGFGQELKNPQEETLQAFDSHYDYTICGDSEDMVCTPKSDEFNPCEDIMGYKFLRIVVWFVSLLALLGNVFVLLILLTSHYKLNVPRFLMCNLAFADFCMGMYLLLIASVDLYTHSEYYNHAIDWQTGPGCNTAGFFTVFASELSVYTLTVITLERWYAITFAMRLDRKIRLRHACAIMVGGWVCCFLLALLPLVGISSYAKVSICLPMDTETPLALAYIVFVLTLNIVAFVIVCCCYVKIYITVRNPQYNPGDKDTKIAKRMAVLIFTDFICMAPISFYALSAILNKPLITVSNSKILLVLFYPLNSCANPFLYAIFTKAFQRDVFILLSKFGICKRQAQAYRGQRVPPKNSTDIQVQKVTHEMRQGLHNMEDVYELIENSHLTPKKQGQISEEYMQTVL
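HEK 293 cells stably expressing TSHR and a cAMP-gated CNG channel; parental CNG-only cells as counterscreen. Cells preloaded 60 min with membrane potential dye plus 100 uM RO 20-1724, then compound 30 min; fluorescence read at 590 nm.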
Tau fil binding = binds recombinant human tau filaments. P10636. recombinant tau filaments, thioflavin S fluorescence, 15 h; filaments grown with octadecylsulfate alongside compound. Potency, µM (highest dose often 57.1 µM), without a hit: at the highest dose activity change, negative = inhibition. 2% of 71,000 active;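 also: % is scaled to controls: 0 for no effect and ±100 for the full control effect; actives lower thioflavin S fluorescence by blocking filaments or displacing dye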
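ThS-based fibril read: tau 1 uM final, inducer ODS 30 uM final, 37 C for 15 h, ex 450/em 510 nm.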
HEK293 cAMP ctrl = parental HEK293 cAMP activation (counter-screen). AID 938. 2.5% of 73,000 active. Potency, µM (titrated, usually from 57.1 µM), inactives show top-dose activation, actives largely listed as activators. parental HEK293 CNG cAMP sensor, membrane potential fluorescence; also: % of control where 0% means no effect; nearly all actives have a fitted effect of over 55% in size
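Parental HEK 293 cells stably expressing a modified CNG channel (no TSHR) report cAMP rise as membrane depolarization. Membrane potential dye with 100 uM RO 20-1724 was loaded for 60 min at room temperature, then compound added for 30 min; fluorescence read at 590 nm.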
FLuc inh = blocks Photinus pyralis firefly luciferase activity; P08659; purified firefly luciferase, luminescence, 8 min; Potency, µM (titrated, usually from 57.1 µM), for the others: at the highest dose activity change, negative = inhibition, most hits filed as inhibitors; 2.2% of 72,000 active; AID 411; also: % is scaled to controls: 0 for no effect and ±100 for the full control effect; nearly all actives have a fitted effect of over 40% in size
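Titration-based qHTS; buffer 50 mM imidazole pH 7.2, 50 mM KCl, 7 mM MgCl2, 10 uM ATP, 0.01% Tween 20, 0.05% BSA; luciferase/luciferin detector mix added after compound; 8 min, ambient; luminescence.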
Bst PK mod = modulators of Bacillus stearothermophilus pyruvate kinase; purified pyruvate kinase, luminescence ATP production; ribose 5-phosphate activator present at AC10; Potency, µM; 1.2% of 51,000 active; in the data active = potency below about 11 µM; inconclusive = mostly about 12 µM to 25 µM;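 the screen sought inhibitors and activators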;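 also: scaled between full activation by ribose 5 phosphate and full inhibition by luteolin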
15-hLO inh = inhibitors of human 15-lipoxygenase (ALOX15). AID 887. purified 15hLO-1, xylenol orange hydroperoxide absorbance. Potency, µM (doses to about 57.1 µM), inactives show top-dose activity change, negative = inhibition, hits mostly inhibitors. 1.4% of 74,000 active. P16050; also: % is scaled to controls: 0 for no effect and ±100 for the full control effect; nearly all actives have a fitted effect of over 55% in size
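Inhibition is scored from a chromogenic endpoint. After 15 min enzyme-compound contact, arachidonic acid (50 uM final) reacts 6 min with 40 nM 15hLO-1 at room temperature, then Fe-XO reagent is added for 30 min and absorbance ratio recorded.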
* = called active by the depositor; i = inactive; ? = inconclusive; / = no result given; [ ] = dose if it differs, or a comment. Rows were chosen to be rich in hits. Some 7.8% of all compounds tested hit in one or more screens of this group. Unless noted, calls follow the shape of the dose curve; as a rule, active = well fitted curve in the direction sought with a large enough effect; inconclusive = small, poorly fitted or top-dose-only effect, or another doubt; inactive = no such curve, though single readings can be large; an effect the other way counts as inactive or inconclusive. Potency is read from the fitted curve at half-maximal effect.

SMILES	TSHR agonist	Tau fil binding	HEK293 cAMP ctrl	FLuc inh	Bst PK mod	15-hLO inh
COc1ccc(OC)c(S(=O)(=O)Nc2ccc(O)c3ccccc23)c1	4%	25µM*	6%	-5%	>57	25µM*
O=C(Nc1ccc2ccccc2c1)c1cnccn1	0%	25µM*	-1%	7.9µM*	/	-13%
Oc1c(Cl)cc(Cl)cc1Sc1cc(Cl)cc(Cl)c1O	/	?	20%	1%[25.5 µM]	>26	16µM*
CCN(CC)S(=O)(=O)c1cccc(C(=O)Nc2ccc(Cl)cn2)c1	?	4%	?	/	>57	-11%
Cn1cc(C(=O)NC2CCCCCC2)c(=O)c2cc(S(=O)(=O)N3CCCC3)ccc21	?	2%	?	-2%	>57	-3%
CCOCCCNCC(=O)Nc1ccccc1N1CCOCC1	/	-1%	4%	1%	>57	0%
CCN(CC)S(=O)(=O)c1cc(C(=O)Nc2ccc(Cl)cn2)ccc1C	?	3%[11.4 µM]	?	7.9µM*	/	-13%[11.4 µM]
O=c1c2ccccc2nc(-c2ccco2)n1Cc1ccccc1	?	1%	?	-8%	>57	-6%
Cc1ccc(-c2csc3ncn(/N=C/N(C)C)c(=O)c23)o1	1%	-6%	2%	0%	>57	4%
O=C(Nc1cccc(-c2nc3ccccc3[nH]2)c1)c1ccco1	9%	5%	9%	25µM*	i	-18%
C=CC[C@@H]1C=C[C@H](O/N=C2\c3cc(OC)ccc3O[C@H](c3cccc(OC)c3)[C@H]2O)[C@H](CO)O1	-1%[11.4 µM]	/	6%[11.4 µM]	0%[11.4 µM]	/	0%[11.4 µM]
O=C(O)/C=C\c1ccc(O)c(O)c1	?	-18%	?	1%[11.4 µM]	/	-7%[25.6 µM]
CCCC(c1nnnn1Cc1ccco1)N1CCN(C2CCCC2)CC1 (stereo not drawn)	?	6%	16µM*	1%	>57	-46%
Cc1c(NC(=O)c2ccco2)cccc1-c1nc2cccnc2s1	5%	19%	5%	?	/	?
COc1ccc(C(=O)NC(=O)Nc2cc(C)ccn2)cc1	-3%	9%	-9%	0.5µM*	0.64*	3%
Cc1nc(SCc2c(F)cccc2Cl)c2c(=O)n(C)c(=O)n(C)c2n1	?	171%	?	-1%	/	17%
O=c1c2ccccc2c2ccccc2c(=O)n1-c1cc2c3ccccc3ccc2c2ccccc12	-3%[11.4 µM]	8%[11.4 µM]	0%[11.4 µM]	-8%[11.4 µM]	/	15%[11.4 µM]
N#Cc1cccc(-c2cc(NCc3cccs3)ncn2)c1	3%	-5%	6%	-1%[2.29 µM]	/	?
Cc1c(C(=O)NC2CCCCC2)sc2nc3ccc(N)cc3n12	-20%	/	-5%	/	/	-23%
CC(C)Nc1nc(C#N)nc(NC(C)C)n1	24%	13µM*	4%	2%	>57	-5%
CCCCn1c(SCC(=O)N2CCC(C)CC2)nc2cc(S(N)(=O)=O)ccc21	-4%[11.4 µM]	13%	24%	-2%	>57	-7%
Nc1ccc(N2CCCCC2)cc1N1CCCCC1	-12%	7.9µM*	-1%	-4%	>57	?
Cc1ccc(-c2nnc(CSc3nnc(COc4ccccc4)n3-c3ccc(C)cc3)o2)cc1	?	41%	25µM*	0%	>57	?
Cc1cc(C(=O)CSc2nc3ccccc3o2)c(C)n1C1CC1	?	6%	16µM*	-9%	>57	?
COc1ccc(S(=O)(=O)Nc2ccc3c(c2)OCO3)cc1C(=O)O	?	/	32µM*	/	/	-2%
SMILES	TSHR agonist	Tau fil binding	HEK293 cAMP ctrl	FLuc inh	Bst PK mod	15-hLO inh
COc1ccc(CNc2ncncc2-c2cccc(C#N)c2)c(OC)c1	?	12%	?	-1%[2.29 µM]	/	6%
CCOC(=O)c1oc2ccccc2c1NC(=O)c1cccc(OC)c1	?	3%	32µM*	2%	>57	-5%
O=S(=O)(O)c1ccc2c(N=Nc3c(O)ccc4ccccc34)cccc2c1	/	3.2µM*	-11%[11.4 µM]	-7%[11.4 µM]	/	-14%[11.4 µM]
CN(C)CCOc1nc(-c2ccccc2)nc2c1oc1ccccc12	?	64%	-63%	1%	11*	14%
COC(=O)c1ccc(C(NC(=O)OCc2ccccc2)/C(=C/[C@@H](C)C(=O)NCc2ccc(OC)c(OC)c2)c2cccnc2)cc1 (stereo partly drawn)	3%	-9%	3%	/	/	-3%
CC(C)CNC(=O)CN(C1CCCCC1)S(=O)(=O)c1ccccc1	32µM*	8%	29%	0%	/	-16%
COc1ccc(OC)c(S(=O)(=O)Nc2ccc(C(N)=O)cc2)c1	-11%	-2%	-3%	0%	>57	3%
CCCCCCC1=Cc2cc(OC)c(OC)cc2C(C2(C(=O)OCC)CCCC2=O)O1 (stereo not drawn)	2%[11.4 µM]	/	2%[11.4 µM]	/	/	5%[11.4 µM]
CCC(c1nnnn1Cc1cccs1)N1CCN(c2nc3ccccc3s2)CC1 (stereo not drawn)	?	52%	32µM*	-1%	>57	-2%
CCCn1c(SCC(=O)Nc2ccccc2-c2ccccc2)nnc1-c1ccoc1C	?	11%	16µM*	-2%	>57	2%
O=C(Cn1c(=O)oc2cc(S(=O)(=O)N3CCCC3)ccc21)NCc1ccccn1	9%	2%	-1%	6%	/	15%
CC(C)C(c1nnnn1Cc1ccco1)N1CCN(C2CCCC2)CC1 (stereo not drawn)	?	-7%	?	1%	>57	?
COc1cc(NC(=O)c2cc(-c3cccc(O)c3)on2)cc(OC)c1OC	-7%	188%	-1%	-2%	/	-15%
O=C(Nc1cccnc1)c1coc(=O)c2ccccc12	-1%	3%	8%	-1%	>57	0%
Cc1ccccc1N1C(=O)C(Cl)=C(N2CCCCCC2)C1=O	?	13µM*	?	4%	/	10µM*
CC[C@@H]1OC(=O)[C@@H](C)[C@H](O[C@@H]2C[C@@](C)(OC)[C@@H](O)[C@H](C)O2)[C@H](C)[C@H](O[C@@H]2O[C@@H](C)C[C@@H](N(C)C)[C@H]2O)[C@@](C)(O)C[C@H](C)C(=O)[C@@H](C)[C@H](O)[C@@]1(C)O	2%	?	-2%	0%[11.4 µM]	/	/
COc1ccc(C2=Nn3c(nnc3-c3ccccc3OC)SC2)cc1OC	10µM*	-7%	25%	2%	>57	10%
Cc1ccc2oc(-c3ccco3)nc2c1	-1%	3%	13%	25µM*	/	-20%
C[C@H](O)[C@H](O)[C@@H](O)c1cnc2nc(N)[nH]c(=O)c2n1	-4%	17%	2%	0%[11.4 µM]	/	/
OC[C@@H]1O[C@H](O)[C@@H](Cl)[C@H](O)[C@@H]1O	-6%	0%	-2%	-1%	/	6%
CCOC(=O)OCC1OC(c2ccccc2)C=CC1Oc1cccc(N(C)C)c1 (stereo not drawn)	14%[11.4 µM]	/	7%[11.4 µM]	/	/	7%[11.4 µM]
O=C(Oc1ccccc1)N1CCC2(CC1)CN(c1ncccn1)C2	1%	-17%	-2%	-9%[11.4 µM]	/	13%
COc1ccccc1-c1cncnc1NCCNC(C)=O	0%	-16%	9%	0%[2.29 µM]	/	10µM*
Cc1ccc2c(CC(=O)Nc3ccc(N4CCN(C)CC4)cc3C)coc2c1	-3%	4%	-7%	6.3µM*	i	-14%
CN(Cc1ccco1)c1cc(-c2cccnc2)ncn1	10%	5%	-8%	2%[2.29 µM]	/	-2%

Source: PubChem (National Center for Advancing Translational Sciences (NCATS))
